Data: PubChem BioAssay (NCI)
The panel holds about 79,000 compounds, 15% with a hit somewhere; the sample as a whole holds those more often. Cut-off read from the data, not from the text of the source: active = growth inhibition above about 70%; inactive = the rest.

Experiments:
[1] = NCI Yeast Anticancer Drug Screen. Data for the rad50 strain (AID 155);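 note: 0% = growth of vehicle-only cultures of the same strain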; details: S. cerevisiae rad50 strain growth inhibition; at 50.0 µM; stronger effect = higher value
Outline: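 Cells are treated with compound, grown, and their growth is then scored against vehicle-only cultures of the same repair-deficient yeast strain.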

[2] = NCI Yeast Anticancer Drug Screen. Data for the mec2-1 strain (AID 157); details: S. cerevisiae mec2-1 strain, at 50.0 µM, stronger effect = higher value
Outline: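 Strain: mec2-1 (DNA repair/cell cycle alteration). Compound exposure, then growth measured; inhibition expressed relative to vehicle.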

[3] = NCI Yeast Anticancer Drug Screen. Data for the sgs1 mgt1 strain (AID 161);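 note: 0% = growth of cultures given vehicle only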; details: S. cerevisiae sgs1 mgt1 strain, at 50.0 µM, stronger effect = higher value
Outline: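 Read-out: growth inhibition vs vehicle controls. Cells: mutant yeast strain deficient in DNA damage repair.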

[4] = NCI Yeast Anticancer Drug Screen. Data for the cln2 rad14 strain (AID 165);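 note: 0% = growth equal to vehicle treated cultures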; details: S. cerevisiae cln2 rad14 strain, at 50.0 µM, stronger effect = higher value
Outline: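 Compounds are applied to the cln2 rad14 yeast strain, and growth is then compared with that of vehicle-treated cultures to give inhibition.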

[5] = NCI Yeast Anticancer Drug Screen. Data for the bub3 strain (AID 167); details: S. cerevisiae bub3 mutant strain, at 50.0 µM, stronger effect = higher value
Outline: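 Part of a panel of yeast mutants defective in DNA damage repair or cell cycle regulation. Each strain is grown with compound, and inhibition is calculated relative to solvent-treated cultures.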

[6] = NCI Yeast Anticancer Drug Screen. Data for the mlh1 rad18 strain (AID 175); details: S. cerevisiae mlh1 rad18 strain growth inhibition; at 50.0 µM; stronger effect = higher value
Outline: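 Read-out is yeast growth inhibition, calculated against vehicle-only controls. The compound was applied to a strain engineered with DNA damage repair alterations.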

Measured: growth inhibition

CCCCCCCCCCCCNC(=O)c1ccccc1O
inactive: [1] 13.2% | [2] 23.6% | [3] 17.9% | [4] 20.8% | [5] 10.6% | [6] 35.8%

N#CC(C#N)=C(N)/C(C#N)=C\c1ccnc2ccccc12
inactive: [1] -28.9% | [2] -1.75% | [3] -3% | [4] 15.1% | [5] 0.65% | [6] -18.2%

CC(=O)C(C)CO (stereo not given)
inactive: [1] 14.2% | [2] -21.1% | [3] 5.5% | [4] 8.55% | [5] 9.2% | [6] 13.7%

c1cncc(CSc2ncnc3nc[nH]c23)c1
inactive: [1] 11.8% | [2] -24.4% | [3] -20.1% | [4] -21.7% | [5] -48.4% | [6] -10.5%

C[C@H](CCC(=O)O[C@@H]1CC[C@@]2(C)C(CC[C@H]3[C@@H]4CC[C@H]([C@H](C)CCc5nc6ccccc6[nH]5)[C@@]4(C)CC[C@@H]32)C1)[C@H]1CC[C@H]2[C@@H]3CCC4C[C@H](O)CC[C@]4(C)[C@H]3CC[C@]12C (stereo not given in full)
inactive: [1] 5.8% | [2] -2.55% | [3] -16.4% | [4] 11.3% | [5] 6.2% | [6] -6.05%

Cc1ccc(SSCC(O)C(O)CSSc2ccc(C)cc2)cc1 (stereo not given)
inactive: [1] 11.6% | [2] -18.6% | [3] -30.6% | [4] 21.8% | [5] -5.6% | [6] 10.1%

COC(=O)C(N)CSCSC (stereo not given)
inactive: [1] -12.8% | [2] 13% | [3] 3.7% | [4] -44% | [5] -13.8% | [6] -5.65%

N#CC1CC=CCN1CCc1ccccc1 (stereo not given)
inactive: [1] -9.5% | [2] -5.75% | [3] -4.95% | [4] 42.5% | [5] 20.7% | [6] 7.5%

c1csc(NC(Nc2nccs2)C23CC4CC(CC(C4)C2)C3)n1
inactive: [1] 28.1% | [2] 12.7% | [3] -1.4% | [4] 20.6% | [5] 1.1% | [6] 7.45%

N#CC(CC(=O)O)=C(c1ccccc1)c1ccccc1
inactive: [1] -6.75% | [2] -22.2% | [3] -20.5% | [4] 11.7% | [5] -50.8% | [6] 8.95%

Cc1cccc(/C=C/c2cccc[n+]2[O-])[n+]1[O-]
inactive: [1] 3.1% | [2] -11.2% | [3] -19.9% | [4] -31.8% | [5] -0.2% | [6] -5.25%

c1ccc(-c2nc3ccccc3nc2-c2ccc(-c3nc4ccccc4nc3-c3ccccc3)cc2)cc1
inactive: [1] 8.2% | [2] -0.6% | [3] -9% | [4] 4.6% | [5] 1.85% | [6] -18.8%

COc1ccc(COC(=O)Nc2ccccc2Cl)cc1
inactive: [1] 5.85% | [2] -9.45% | [3] -4.9% | [4] -6.9% | [5] 17% | [6] -6.35%

CCC1CNCCC1CC(=O)O (stereo not given)
inactive: [1] 7.95% | [2] -12.8% | [3] -2.05% | [4] 24.8% | [5] -1.2% | [6] -22.2%

O=C(CCC(NC(=O)OCc1ccccc1)C(=O)OCc1ccccc1)Nc1cccc(OCc2ccccc2)c1 (stereo not given)
inactive: [1] -16.2% | [2] -18.1% | [3] -1.15% | [4] -23.6% | [5] -20% | [6] -27.4%

CCCO[C@@H]1[C@@H](OC(C)=O)[C@@H](OC(C)=O)C(C)(C)/C=C/[C@H](C)C(=O)[C@@]2(OC(C)=O)C[C@@](C)(OC(C)=O)[C@H](OC(C)=O)[C@@H]2[C@H]2OC(=O)CC[C@@]12OC(=O)c1ccccc1
inactive: [1] -14.7% | [2] -24.2% | [3] -56.5% | [4] -16.1% | [5] -48.8% | [6] -29.1%

CC(C)=C(CSC#N)S(=O)(=O)c1ccc(C)cc1
inactive: [1] 0.45% | [2] 14.2% | [3] 7.1% | [4] -5.1% | [5] 36.9% | [6] 14.7%

Nc1cccc2cccc(N)c12
inactive: [1] 51.9% | [2] 2.1% | [3] 41.5% | [4] 15.3% | [5] 9.65% | [6] 45%

CC(C)(C)OC(=O)N1CCCC1=O
inactive: [1] 9.65% | [2] 13% | [3] 24.8% | [4] 22.3% | [5] 8.05% | [6] 28.5%

Clc1ccc(C=Nc2ccc3c(c2)Cc2ccccc2-3)c(Cl)c1
inactive: [1] -5.15% | [2] -33.6% | [3] -21.6% | [4] -3.85% | [5] -35.2% | [6] -2.4%
